Source: the supplement of paper PMC10849652
About 7,900 targets were measured; listed, in parts, are those with a hit and a random draw of the rest. About 0.6% of all pairs of compound and target were hits. A number with no mark means an inactive call.

Key:
Test in all cases: log2 fold change, soluble protein after heating vs DMSO (PISA); higher = thermal stabilisation; K562 cells, 10 uM, 30 min; active = over 0.2 and 3.5 SD of the protein, either way, in both replicates (recomputed)
crizotinib = compound: C[C@@H](Oc1cc(-c2cnn(C3CCNCC3)c2)cnc1N)c1c(Cl)ccc(F)c1Cl [crizotinib]
How it was run: (§1)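 K562 cells at 2×10^6 cells/mL were exposed to 10 μM compound for 30 min, then aliquots were heated for 3 min across 48°C-58°C, pooled, and extracted in PBS containing 0.5% NP-40 at 4°C. The supernatant after 21,000xg for 90 min was taken as soluble protein and measured by TMTpro 16plex LC-MS/MS with channel sums equalised. Thermal stability is reported relative to control samples, with values from duplicates. Fold changes are given on a log2 scale.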

[1] = compound: C[C@@H]1COCCN1C2=NC(=NC(=C2)C3(CC3)S(=O)(=O)C)C4=C5C=CNC5=CC=C4
How it was run: as §1

[2] = compound: C[C@H](C1=CC=C(C=C1)C(=O)NC2=C3C=CNC3=NC=C2)N
How it was run: as §1

duvelisib = compound: C[C@H](Nc1ncnc2nc[nH]c12)c1cc2cccc(Cl)c2c(=O)n1-c1ccccc1 [duvelisib]
How it was run: as §1

tozasertib = compound: Cc1cc(Nc2cc(N3CCN(C)CC3)nc(Sc3ccc(NC(=O)C4CC4)cc3)n2)n[nH]1 [tozasertib]
How it was run: as §1

[3] = compound: Cc1cc(SCc2sc(-c3ccc(C(F)(F)F)cc3)nc2C)ccc1OCC(=O)O
How it was run: as §1

doramapimod = compound: Cc1ccc(-n2nc(C(C)(C)C)cc2NC(=O)Nc2ccc(OCCN3CCOCC3)c3ccccc23)cc1 [doramapimod]
How it was run: as §1

ispinesib = compound: Cc1ccc(C(=O)N(CCCN)[C@@H](c2nc3cc(Cl)ccc3c(=O)n2Cc2ccccc2)C(C)C)cc1 [ispinesib]
How it was run: as §1

bafetinib = compound: Cc1ccc(NC(=O)c2ccc(CN3CC[C@H](N(C)C)C3)c(C(F)(F)F)c2)cc1Nc1nccc(-c2cncnc2)n1 [bafetinib]
How it was run: as §1

dasatinib = compound: Cc1nc(Nc2ncc(C(=O)Nc3c(C)cccc3Cl)s2)cc(N2CCN(CCO)CC2)n1 [dasatinib]
How it was run: as §1

[4] = compound: Cn1cc(-c2ccc3c(c2)CCN3C(=O)Cc2cccc(C(F)(F)F)c2)c2c(N)ncnc21
How it was run: as §1

[5] = compound: Cn1cc(-c2ccc3nnc(C(F)(F)c4ccc5ncccc5c4)n3n2)cn1
How it was run: as §1

tipifarnib = compound: Cn1cncc1[C@@](N)(c1ccc(Cl)cc1)c1ccc2c(c1)c(-c1cccc(Cl)c1)cc(=O)n2C [tipifarnib]
How it was run: as §1

mubritinib = compound: FC(F)(F)c1ccc(/C=C/c2nc(COc3ccc(CCCCn4ccnn4)cc3)co2)cc1 [mubritinib]
How it was run: as §1

[6] = compound: CS(=O)(=O)c1ccc(-c2cnc(N)c(C(=O)Nc3ccccc3)n2)cc1
How it was run: as §1

gandotinib = compound: Cc1cc(Nc2cc(CN3CCOCC3)c3nc(C)c(Cc4ccc(Cl)cc4F)n3n2)n[nH]1 [gandotinib]
How it was run: as §1

[7] = compound: Cc1cccc(CC(=O)N2CCc3c2ccc(-c2cn(C)c4ncnc(N)c24)c3F)n1
How it was run: as §1

nilotinib = compound: Cc1cn(-c2cc(NC(=O)c3ccc(C)c(Nc4nccc(-c5cccnc5)n4)c3)cc(C(F)(F)F)c2)cn1 [nilotinib]
How it was run: as §1

[8] = compound: Cc1nc(Nc2n[nH]c3c2CN(C(=O)N[C@H](CN(C)C)c2ccccc2)C3(C)C)c2sccc2n1
How it was run: as §1

[9] = compound: Cc1ncc(-c2ccnc(Nc3ccc(S(C)(=O)=O)cc3)n2)n1C(C)C
How it was run: as §1

UniProt P54652, sequence (P54652 whole entry, looked up): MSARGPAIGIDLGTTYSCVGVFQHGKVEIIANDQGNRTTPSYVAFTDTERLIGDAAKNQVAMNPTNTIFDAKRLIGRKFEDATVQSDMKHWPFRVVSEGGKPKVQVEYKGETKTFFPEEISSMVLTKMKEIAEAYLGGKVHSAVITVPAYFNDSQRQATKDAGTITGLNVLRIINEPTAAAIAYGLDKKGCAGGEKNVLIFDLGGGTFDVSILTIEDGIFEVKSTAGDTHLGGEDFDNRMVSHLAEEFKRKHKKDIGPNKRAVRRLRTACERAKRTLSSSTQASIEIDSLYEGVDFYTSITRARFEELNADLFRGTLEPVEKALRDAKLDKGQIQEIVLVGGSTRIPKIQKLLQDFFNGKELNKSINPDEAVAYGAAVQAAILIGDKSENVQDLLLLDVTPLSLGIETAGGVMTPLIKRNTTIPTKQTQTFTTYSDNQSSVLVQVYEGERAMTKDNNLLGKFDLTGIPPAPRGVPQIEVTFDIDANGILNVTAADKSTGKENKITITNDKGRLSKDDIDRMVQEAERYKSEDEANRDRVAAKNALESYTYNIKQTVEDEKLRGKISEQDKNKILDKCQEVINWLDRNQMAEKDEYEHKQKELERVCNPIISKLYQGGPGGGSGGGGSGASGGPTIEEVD
UniProt Q9Y324, sequence (Q9Y324 whole entry, looked up): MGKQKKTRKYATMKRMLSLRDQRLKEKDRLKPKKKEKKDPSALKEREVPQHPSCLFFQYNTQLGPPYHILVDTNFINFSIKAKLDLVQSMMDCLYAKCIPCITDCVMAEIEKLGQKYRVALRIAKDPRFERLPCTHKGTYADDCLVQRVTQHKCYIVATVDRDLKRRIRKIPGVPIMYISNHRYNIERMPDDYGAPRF
UniProt Q04446, sequence (Q04446 whole entry, looked up): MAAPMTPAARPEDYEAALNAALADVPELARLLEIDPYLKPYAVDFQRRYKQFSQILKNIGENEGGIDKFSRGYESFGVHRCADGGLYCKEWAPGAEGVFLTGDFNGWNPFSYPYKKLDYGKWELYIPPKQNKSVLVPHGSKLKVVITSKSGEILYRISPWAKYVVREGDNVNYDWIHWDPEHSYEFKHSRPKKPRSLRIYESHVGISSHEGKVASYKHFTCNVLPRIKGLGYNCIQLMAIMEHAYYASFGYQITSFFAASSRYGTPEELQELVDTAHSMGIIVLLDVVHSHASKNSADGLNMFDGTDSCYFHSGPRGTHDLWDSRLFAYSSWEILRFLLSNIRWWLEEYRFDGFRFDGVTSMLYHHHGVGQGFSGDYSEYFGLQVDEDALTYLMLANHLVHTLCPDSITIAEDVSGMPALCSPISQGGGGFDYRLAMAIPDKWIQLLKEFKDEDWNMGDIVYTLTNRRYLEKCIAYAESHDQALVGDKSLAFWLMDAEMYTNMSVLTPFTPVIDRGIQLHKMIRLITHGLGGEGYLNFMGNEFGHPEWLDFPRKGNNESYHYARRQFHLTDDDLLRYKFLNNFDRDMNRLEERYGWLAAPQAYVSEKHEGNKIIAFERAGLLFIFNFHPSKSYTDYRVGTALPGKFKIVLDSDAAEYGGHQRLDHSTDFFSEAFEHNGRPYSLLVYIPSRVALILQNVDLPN
UniProt Q9HCG7, sequence (Q9HCG7 whole entry, looked up): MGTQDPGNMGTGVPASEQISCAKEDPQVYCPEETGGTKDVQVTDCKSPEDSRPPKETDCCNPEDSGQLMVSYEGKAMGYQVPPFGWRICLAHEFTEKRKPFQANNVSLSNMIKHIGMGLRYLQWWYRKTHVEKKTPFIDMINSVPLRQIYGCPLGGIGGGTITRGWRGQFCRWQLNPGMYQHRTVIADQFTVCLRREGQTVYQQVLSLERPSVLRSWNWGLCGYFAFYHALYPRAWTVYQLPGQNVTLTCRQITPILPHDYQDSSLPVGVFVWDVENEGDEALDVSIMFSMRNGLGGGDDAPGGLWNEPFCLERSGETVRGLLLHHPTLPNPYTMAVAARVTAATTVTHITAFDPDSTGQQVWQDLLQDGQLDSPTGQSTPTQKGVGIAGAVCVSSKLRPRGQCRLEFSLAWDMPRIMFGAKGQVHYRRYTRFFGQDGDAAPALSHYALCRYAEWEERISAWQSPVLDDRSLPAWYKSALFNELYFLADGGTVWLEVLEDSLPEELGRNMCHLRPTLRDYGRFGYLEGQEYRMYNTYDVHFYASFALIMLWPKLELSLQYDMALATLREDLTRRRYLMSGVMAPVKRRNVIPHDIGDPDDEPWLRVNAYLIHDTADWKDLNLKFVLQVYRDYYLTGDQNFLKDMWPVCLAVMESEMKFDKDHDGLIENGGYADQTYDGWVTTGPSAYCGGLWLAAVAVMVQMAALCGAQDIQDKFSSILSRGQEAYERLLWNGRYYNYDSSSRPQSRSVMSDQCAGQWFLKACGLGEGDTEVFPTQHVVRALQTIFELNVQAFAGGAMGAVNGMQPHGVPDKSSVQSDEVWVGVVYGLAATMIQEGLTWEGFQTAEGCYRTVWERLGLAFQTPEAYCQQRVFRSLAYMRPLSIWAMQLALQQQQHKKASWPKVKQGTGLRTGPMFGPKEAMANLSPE
UniProt P50213, sequence (P50213 whole entry, looked up): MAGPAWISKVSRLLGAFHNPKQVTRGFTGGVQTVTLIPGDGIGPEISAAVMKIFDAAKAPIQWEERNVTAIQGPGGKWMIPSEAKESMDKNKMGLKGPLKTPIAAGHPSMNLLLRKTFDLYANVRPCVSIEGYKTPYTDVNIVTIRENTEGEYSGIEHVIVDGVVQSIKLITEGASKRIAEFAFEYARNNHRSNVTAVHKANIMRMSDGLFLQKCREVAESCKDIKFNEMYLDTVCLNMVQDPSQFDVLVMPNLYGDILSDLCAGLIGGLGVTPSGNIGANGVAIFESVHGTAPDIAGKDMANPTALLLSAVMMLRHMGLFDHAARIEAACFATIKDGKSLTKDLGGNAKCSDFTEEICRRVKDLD
UniProt P21695, sequence (P21695 whole entry, looked up): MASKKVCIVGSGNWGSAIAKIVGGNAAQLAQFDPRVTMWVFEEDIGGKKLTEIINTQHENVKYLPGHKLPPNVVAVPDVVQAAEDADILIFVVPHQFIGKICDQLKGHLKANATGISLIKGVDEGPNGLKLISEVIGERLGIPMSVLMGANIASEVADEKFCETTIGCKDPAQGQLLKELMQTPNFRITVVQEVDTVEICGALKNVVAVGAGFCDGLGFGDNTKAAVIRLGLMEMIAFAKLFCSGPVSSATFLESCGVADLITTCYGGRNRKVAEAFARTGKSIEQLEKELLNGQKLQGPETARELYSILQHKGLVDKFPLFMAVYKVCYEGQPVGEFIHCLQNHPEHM
UniProt I6L899, sequence (I6L899 whole entry, looked up): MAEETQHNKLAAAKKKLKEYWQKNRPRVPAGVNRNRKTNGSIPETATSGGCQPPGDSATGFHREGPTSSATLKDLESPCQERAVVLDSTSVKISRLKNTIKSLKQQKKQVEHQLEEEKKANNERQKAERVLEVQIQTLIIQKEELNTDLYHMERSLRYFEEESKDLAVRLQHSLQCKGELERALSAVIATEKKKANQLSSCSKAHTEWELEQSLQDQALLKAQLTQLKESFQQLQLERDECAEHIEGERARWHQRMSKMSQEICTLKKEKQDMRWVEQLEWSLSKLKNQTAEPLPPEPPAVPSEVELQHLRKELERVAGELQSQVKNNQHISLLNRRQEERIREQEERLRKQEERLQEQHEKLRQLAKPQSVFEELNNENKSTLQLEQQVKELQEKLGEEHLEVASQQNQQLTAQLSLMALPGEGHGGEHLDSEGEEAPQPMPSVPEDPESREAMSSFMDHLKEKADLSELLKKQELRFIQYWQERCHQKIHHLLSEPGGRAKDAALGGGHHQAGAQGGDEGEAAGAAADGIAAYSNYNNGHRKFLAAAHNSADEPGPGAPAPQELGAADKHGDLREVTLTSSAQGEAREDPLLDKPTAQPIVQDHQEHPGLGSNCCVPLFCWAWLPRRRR
UniProt Q9H6D7, sequence (Q9H6D7 whole entry, looked up): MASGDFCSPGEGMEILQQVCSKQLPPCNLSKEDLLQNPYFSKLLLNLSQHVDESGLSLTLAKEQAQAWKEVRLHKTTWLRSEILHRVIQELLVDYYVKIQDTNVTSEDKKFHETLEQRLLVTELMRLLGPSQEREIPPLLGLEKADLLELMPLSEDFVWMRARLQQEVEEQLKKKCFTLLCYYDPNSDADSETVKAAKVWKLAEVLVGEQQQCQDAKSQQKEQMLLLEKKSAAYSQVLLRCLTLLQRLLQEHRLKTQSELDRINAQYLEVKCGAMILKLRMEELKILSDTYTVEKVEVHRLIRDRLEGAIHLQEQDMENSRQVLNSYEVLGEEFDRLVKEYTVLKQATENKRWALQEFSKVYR
UniProt Q9BVP2, sequence (Q9BVP2 whole entry, looked up): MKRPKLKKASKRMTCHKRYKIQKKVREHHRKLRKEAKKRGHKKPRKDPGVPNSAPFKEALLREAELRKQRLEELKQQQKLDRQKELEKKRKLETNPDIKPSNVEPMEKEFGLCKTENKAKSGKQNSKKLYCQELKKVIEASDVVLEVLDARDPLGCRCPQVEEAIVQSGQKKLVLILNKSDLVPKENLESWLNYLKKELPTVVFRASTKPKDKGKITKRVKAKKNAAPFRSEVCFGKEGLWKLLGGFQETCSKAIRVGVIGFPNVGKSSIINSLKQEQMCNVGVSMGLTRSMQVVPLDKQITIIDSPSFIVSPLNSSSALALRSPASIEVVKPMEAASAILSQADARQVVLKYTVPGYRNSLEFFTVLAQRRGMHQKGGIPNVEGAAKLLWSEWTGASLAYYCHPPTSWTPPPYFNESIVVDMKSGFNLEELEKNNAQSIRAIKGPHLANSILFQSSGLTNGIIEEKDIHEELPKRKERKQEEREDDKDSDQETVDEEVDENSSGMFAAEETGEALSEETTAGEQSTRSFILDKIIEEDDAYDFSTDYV
UniProt Q01628, sequence (Q01628 whole entry, looked up): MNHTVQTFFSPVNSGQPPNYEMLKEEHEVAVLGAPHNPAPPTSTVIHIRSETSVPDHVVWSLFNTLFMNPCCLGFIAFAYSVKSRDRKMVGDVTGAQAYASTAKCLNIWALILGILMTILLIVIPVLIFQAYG

| Target | log2 fold change (crizotinib) | log2 fold change [1] | log2 fold change [2] | log2 fold change (duvelisib) | log2 fold change (tozasertib) | log2 fold change [3] | log2 fold change (doramapimod) | log2 fold change (ispinesib) | log2 fold change (bafetinib) | log2 fold change (dasatinib) | log2 fold change [4] | log2 fold change [5] | log2 fold change (tipifarnib) | log2 fold change (mubritinib) | log2 fold change [6] | log2 fold change (gandotinib) | log2 fold change [7] | log2 fold change (nilotinib) | log2 fold change [8] | log2 fold change [9] |
| --- | --- | --- | --- | --- | --- | --- | --- | --- | --- | --- | --- | --- | --- | --- | --- | --- | --- | --- | --- | --- |
| GBE1 (UniProt Q04446) | -0.565 (active) | -0.054 | 0.193 | -0.026 | -0.001 | 0.094 | -0.02 | -0.286 | 0.067 | -0.275 | -0.004 | 0.059 | -0.608 | 0.181 | – | – | – | – | – | – |
| HAUS4 (UniProt Q9H6D7) | – | 0.024 | 0.139 | -0.303 | 0.041 | -0.195 | – | -0.259 | -0.069 | 0.178 | -0.045 | -0.051 | -0.115 | -0.547 | 0.068 | 0.015 | 0.023 | 0.08 | 0.086 | 0.567 |
| FAT2 (UniProt Q9NYQ8) | -0.148 | 0.131 | 0.306 | 0.372 | -0.184 | 0.121 | 0.006 | -0.006 | 0.076 | 0.006 | 0.167 | 0.002 | 0.008 | 0.354 | – | -0.149 | -0.005 | – | – | – |
| HSPA2 (UniProt P54652) | 0.123 | – | – | – | – | – | -0.003 | -0.025 | -0.08 | – | – | 0.003 | – | -0.067 | 0.011 | – | – | 0.024 | 0.031 | -0.013 |
| GOLGA8R (UniProt I6L899) | -0.009 | – | -0.059 | 0.242 | -0.033 | -0.067 | 0.108 | -0.038 | -0.095 | -0.074 | 0.189 | 0.126 | 0.287 | – | – | 0.324 | -0.021 | – | – | – |
| GGA2 (UniProt Q9UJY4) | -0.089 | 0.032 | 0.036 | 0.053 | -0.025 | 0.015 | 0.009 | -0.177 | 0.024 | 0.075 | 0.024 | 0.034 | -0.003 | 0.014 | 0.038 | – | – | -0.031 | 0.065 | -0.013 |
| FYB1 isoform 3 (UniProt O15117) | -0.11 | 0.046 | – | -0.344 (active) | 0.009 | 0.067 | 0.021 | -0.083 | -0.019 | -0.021 | – | -0.156 | -0.025 | 0.085 | -0.025 | 0.057 | -0.071 | -0.036 | -0.026 | -0.077 |
| GBA2 (UniProt Q9HCG7) | 0.094 | 0.051 | 0.004 | 0.041 | -0.053 | 0.067 | 0.056 | – | 0.045 | -0.144 | 0.138 | – | 0.091 | 0.234 | 0.091 | – | – | -0.057 | -0.061 | 0.007 |
| GPD1 (UniProt P21695) | – | 0.034 | -0.482 | 0.124 | -0.072 | -0.034 | – | 0.046 | -0.171 | 0.061 | 0.238 | 0.163 | 0.057 | 0.045 | -0.036 | 0.094 | -0.123 | -0.104 | 0.054 | -0.017 |
| IDH3A isoform 2 (UniProt P50213) | -0.206 | – | -0.016 | – | -0.141 | – | 0.051 | – | 0.004 | – | 0.128 | – | – | – | – | – | – | 0 | 0.001 | -0.057 |
| HSPA8 (UniProt E9PN89) | 0.063 | 0.024 | 0.377 | – | -0.122 | – | 0 | – | -0.04 | – | -0.063 | – | 0.122 | 0.004 | 0.12 | -0.068 | -0.338 | -0.12 | 0.041 | -0.123 |
| GREB1 (UniProt Q4ZG55) | 0.163 | -0.046 | 0.12 | – | -0.171 | – | -0.007 | – | – | – | 0.046 | – | – | – | 0.121 | – | – | – | – | – |
| GSE1 (UniProt Q14687) | – | – | 0.008 | 0.033 | – | -0.046 | – | -0.066 | 0.305 | -0.453 | -0.009 | 0.012 | – | – | – | – | – | 0.034 | 0.004 | -0.096 |
| ICMT (UniProt O60725) | 0.074 | 0.331 | – | 0.078 | -0.518 | -0.107 | 0.01 | -0.42 | -0.103 | 0.065 | – | 0.113 | 0.107 | 0.284 | 0.099 | – | – | 0.049 | 0.17 | -0.003 |
| GPS2 (UniProt Q13227) | 0.019 | 0.208 | – | – | -0.221 | – | 0.047 | 0.31 (active) | -0.157 | – | – | 0.02 | -0.033 | -0.059 | -0.114 | – | – | 0 | -0.045 | -0.074 |
| GPNMB (UniProt Q14956) | – | -0.151 | – | – | – | – | – | – | – | – | – | – | – | – | – | – | – | – | – | – |
| GID4 (UniProt Q8IVV7) | – | 0.054 | -0.006 | 0.009 | 0.052 | 0.032 | – | 0.044 | -0.059 | -0.086 | -0.042 | -0.032 | 0.116 | -0.029 | 0 | 0.034 | -0.058 | -0.051 | 0.003 | 0.038 |
| GNL3 (UniProt Q9BVP2) | – | -0.009 | 0.065 | 0.124 | -0.079 | -0.053 | – | – | -0.038 | -0.031 | 0.069 | – | – | 0.134 | 0.126 | 0.098 | -0.078 | -0.007 | 0.011 | 0.056 |
| FCF1 (UniProt Q9Y324) | -0.054 | -0.225 | – | -0.592 | 0.021 | 0.103 | 0.244 | -0.095 | – | 0.139 | – | -0.119 | 0.242 | -0.129 | 0.06 | 0.155 | 0.042 | – | – | – |
| IFITM3 (UniProt Q01628) | -0.027 | 0.069 | -0.085 | 0.22 | -0.002 | -0.094 | 0.038 | 0.07 | -0.073 | -0.076 | 0.049 | -0.149 | 0.113 | -0.157 | -0.038 | – | – | 0.07 | -0.2 | -0.01 |
| GOLGA6B (UniProt A6NDN3) | 0.05 | 0.036 | – | – | – | – | -0.139 | – | -0.087 | – | – | – | – | 0.146 | -0.003 | 0.404 | -0.042 | -0.183 | 0.02 | 0.02 |
